# Source: the supplement of paper PMC12350171
# Structures can show the parent of a compound that is named as a salt. Unmarked numbers belong to inactive results.
# Tests used:
# Settings in all cases: 20 µM
# [1] = test system: Salmonella enterica typhimurium; experiment: growth AUC normalised to DMSO control (fraction of control); higher = less growth inhibition, active = hit call of the paper
# Procedure, shortened: (§1)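 Pathogens passaged twice anaerobically were inoculated at a starting OD578 of 0.01 into pre-reduced mGAM plates with drug at 20 μM and 1% DMSO, sealed with breathable membranes. Haemophilus parainfluenzae medium was supplemented with hemin and NAD. OD578 was read hourly for 24 h, with three biological replicates. Growth-curve AUC was computed by the trapezoidal rule up to the exponential-to-stationary transition and normalised to DMSO controls on the same plate.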
# Shigella flexneri = experiment: as above
# Procedure, shortened: as §1
# Vibrio cholerae = experiment: as above
# Procedure, shortened: as §1
# [2] = test system: Yersinia pseudotuberculosis; experiment: as above
# Procedure, shortened: as §1
# P. vulgatus RND KO = experiment: growth AUC normalised to DMSO control (median) (fraction of control); higher = less growth inhibition, active = hit call of the paper
# Procedure, shortened: (§2)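 Strains were passaged twice overnight without oxygen, then grown in mGAM in 96-well plates with each approved-drug library compound at 20 μM and 1% DMSO, starting at OD578 0.01. OD578 was read hourly for 24 h inside an anaerobic incubator. Curves were truncated at entry into stationary phase, and the trapezoidal-rule area under the curve was normalised to same-plate vehicle wells. The value is the median across three biological replicates.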
# P. vulgatus WT = experiment: as above
# Procedure, shortened: as §2
# [3] = test system: S. enterica typhimurium WT; experiment: as above
# Procedure, shortened: as §2
# [4] = test system: S. enterica typhimurium tolC KO; experiment: as above
# Procedure, shortened: as §2
# 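For growth AUC normalised to DMSO control (median) in this document: active when median AUC fell below 0.1.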
SMILES,growth AUC normalised to DMSO control [1],growth AUC normalised to DMSO control (Shigella flexneri),growth AUC normalised to DMSO control (Vibrio cholerae),growth AUC normalised to DMSO control [2],growth AUC normalised to DMSO control (P. vulgatus RND KO),growth AUC normalised to DMSO control (P. vulgatus WT),growth AUC normalised to DMSO control [3],growth AUC normalised to DMSO control [4]
Nc1nc(=O)c2nc(CNc3ccc(C(=O)N[C@@H](CCC(=O)O)C(=O)O)cc3)cnc2[nH]1 [Folic acid],0.991,0.99,1,0.994,0.997,1,0.997,1.01
CN(C)CC/C=C1/c2ccccc2COc2ccc(CC(=O)O)cc21 [Olopatadine hydrochloride],1.02,0.963,1.03,1.02,0.99,0.984,0.992,0.992
CCC1(C)CC(=O)NC1=O (stereo not drawn) [Ethosuximide],1.02,1.02,1.03,0.999,1.02,1.05,1,0.963
OCCN1CCN(CCCN2c3ccccc3Sc3ccc(Cl)cc32)CC1 [Perphenazine],0.99,0.975,0.91,1.01,1.01,0.989,1,0.929
COc1cc(C)c(/C=C/C(C)=C/C=C/C(C)=C/C(=O)O)c(C)c1C [Acitretin],0.995,1.02,0.985,0.99,0.944,0.956,1,0.998
CN1CCCCC1CCN1c2ccccc2Sc2ccc([S+](C)[O-])cc21 (stereo not drawn) [Mesoridazine besylate],0.993,0.978,0.949,1.01,0.941,0.885,0.997,0.944
Cc1cc(-c2ccccc2)nnc1NCCN1CCOCC1 [Minaprine dihydrochloride],0.997,1.01,1.02,1,1,0.998,1,0.998
CCN(CC)CCOC(=O)c1ccc(N)cc1 [Procaine hydrochloride],1,0.992,1.01,1,1.02,0.989,0.992,0.998
O=C(O)c1cccnc1Nc1cccc(C(F)(F)F)c1 [Niflumic acid],0.989,0.998,0.897,1.01,0.907,0.936,1,0.961
COc1nc(C)nc(Cl)c1NC1=NCCN1 [Moxonidine],1.01,1.03,1.04,1.02,0.994,0.995,1,0.999
CCOc1nc2cccc(C(=O)O)c2n1Cc1ccc(-c2ccccc2-c2nnn[nH]2)cc1 [Candesartan],1.01,1.02,1.04,1.01,1.01,1,1.01,0.987
Cc1cccc(C)c1NC(=O)C(C)N (stereo not drawn) [Tocainide hydrochloride],1,0.967,1.01,0.985,1.02,1.02,0.999,1
C[C@H](CCC(=O)O)[C@H]1CC[C@H]2[C@@H]3CC[C@@H]4C[C@H](O)CC[C@]4(C)[C@H]3CC[C@]12C [Lithocholic acid],1.01,1.02,1.04,1.02,1.01,1.03,1,0.995
Nc1ccccc1S(N)(=O)=O [o-Sulfanilamide],0.993,0.971,0.988,0.99,1.01,1.01,1.01,1
CCN(CC)CCOC(=O)C(c1ccccc1)c1ccccc1 [Adiphenine hydrochloride],0.974,0.99,1.01,1,1.03,1.03,0.995,1
CC1(C)NC(=O)N(c2ccc([N+](=O)[O-])c(C(F)(F)F)c2)C1=O [Nilutamide],0.928,0.977,0.957,1,0.964,0.952,0.992,0.999

SMILES,growth AUC normalised to DMSO control [1],growth AUC normalised to DMSO control (Shigella flexneri),growth AUC normalised to DMSO control (Vibrio cholerae),growth AUC normalised to DMSO control [2],growth AUC normalised to DMSO control (P. vulgatus RND KO),growth AUC normalised to DMSO control (P. vulgatus WT),growth AUC normalised to DMSO control [3],growth AUC normalised to DMSO control [4]
CCN(CC)CCNc1ccc(CO)c2sc3ccccc3c(=O)c12 [Hycanthone],0.936,0.984,0.879,0.991,0.994,0.96,0.993,0.163
CCCCNc1ccc(C(=O)OCCOCCOCCOCCOCCOCCOCCOCCOCCOC)cc1 [Benzonatate],1.01,0.993,0.996,0.989,1.01,0.954,1,1
CC#C[C@]1(O)CC[C@H]2[C@@H]3CCC4=CC(=O)CCC4=C3[C@@H](c3ccc(N(C)C)cc3)C[C@@]21C [Mifepristone],1.01,0.988,0.994,1.01,0.93,0.954,0.999,0.92
CCOc1ccc2c(c1)C(C)=CC(C)(C)N2 [Ethoxyquin],0.998,0.95,0.958,0.986,0.971,0.972,1.01,1
CN(C)CCC[C@@]1(c2ccc(F)cc2)OCc2cc(C#N)ccc21 [Escitalopram oxalate],1,0.991,0.976,0.99,1.01,1,0.989,0.982
CC(=O)CC(c1ccc([N+](=O)[O-])cc1)c1c(O)c2ccccc2oc1=O (stereo not drawn) [Acenocoumarol],0.985,1.01,0.938,0.991,1.07,1.06,0.999,0.999
CCOC(=O)[C@H](CCc1ccccc1)N[C@@H](C)C(=O)N1[C@H](C(=O)O)C[C@@H]2CCC[C@@H]21 [Ramipril],1.02,1.06,1.07,1.01,0.985,0.99,1.01,1
Cc1ccc(N(CC2=NCCN2)c2cccc(O)c2)cc1 [Phentolamine hydrochloride],1.03,1.01,1.02,0.975,1,0.991,0.999,0.99
O=C1NCCN1CCN1CCC(c2cn(-c3ccc(F)cc3)c3ccc(Cl)cc23)CC1 [Sertindole],1.02,1.04,1.02,1.01,0.833,0.905,1,0.949
O=C1CN(/N=C/c2ccc(-c3ccc([N+](=O)[O-])cc3)o2)C(=O)N1 [Dantrolene sodium salt],1.04,0.97,0.948,0.986,1.04,1.03,1.02,0.825
CC1CC(OC(=O)c2ccccc2O)CC(C)(C)C1 (stereo not drawn) [Homosalate],1,0.996,1.02,1.01,0.995,1.03,1.01,0.998
O=C1NCN(c2ccccc2)C12CCN(CCCC(c1ccc(F)cc1)c1ccc(F)cc1)CC2 [Fluspirilene],1.04,1.01,1.04,1.01,1,1.01,1.02,0.988
C[C@H](CS)C(=O)N1CCC[C@H]1C(=O)O [Captopril],1.01,1.03,0.995,1.01,1.01,1.06,0.991,1.01
CC(C)(O/N=C(\C(=O)N[C@@H]1C(=O)N2C(C(=O)[O-])=C(C[n+]3ccccc3)CS[C@H]12)c1csc(N)n1)C(=O)O [Ceftazidime pentahydrate],0.016 (active),0.0524 (active),0.494 (active),0.186 (active),0.0283 (active),0.0233 (active),0.214,0.0609 (active)
CC(C)N1CCN(c2ccc(OCC3COC(Cn4cncn4)(c4ccc(Cl)cc4Cl)O3)cc2)CC1 (stereo not drawn) [Terconazole],0.962,0.982,1,0.989,1.06,1.04,1.01,0.97
